Among all 230,000 compounds or so, about 3,600 (1.6%) were called active. Not shown: some 15% with an inconclusive outcome. Calls come from the whole dose curve; as a rule, active = well fitted inhibition curve with a large enough effect (not every such curve was filed as active); inconclusive = small, poorly fitted or top-dose-only effect, or another doubt; inactive = no such curve, though single readings can be large or run the other way. Many of the other results were omitted from the sample, so actives are more common in it than they were.
target: Lysine-specific demethylase 4E (Homo sapiens) (UniProt B2RXH2); test: qHTS Assay for Inhibitors of Human Jumonji Domain Containing 2E (JMJD2E); details: JMJD2E catalytic domain, FDH-coupled NADH fluorescence (FDH is formaldehyde dehydrogenase); series mostly up to 57.1 µM; activity change, negative = inhibition: at the top concentration
Sequence (B2RXH2 1-337 limits assumed): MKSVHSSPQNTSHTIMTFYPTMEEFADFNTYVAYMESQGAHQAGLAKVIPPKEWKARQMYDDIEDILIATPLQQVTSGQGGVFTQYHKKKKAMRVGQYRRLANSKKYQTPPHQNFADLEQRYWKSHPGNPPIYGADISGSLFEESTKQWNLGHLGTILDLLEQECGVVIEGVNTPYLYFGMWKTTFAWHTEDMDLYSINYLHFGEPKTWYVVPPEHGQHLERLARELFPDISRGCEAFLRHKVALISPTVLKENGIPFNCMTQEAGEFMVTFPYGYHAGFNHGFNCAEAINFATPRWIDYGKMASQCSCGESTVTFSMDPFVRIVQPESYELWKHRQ
Note: nearly all actives have a fitted effect of over 50% in size.
Potency is the fitted concentration of half-maximal effect.
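Throughout, for activity change, negative = inhibition: 0% = wells with enzyme and -100% = buffer wells without enzyme.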

Row | SMILES | activity change, negative = inhibition | Potency
1 | COc1ccc(OCc2n[nH]c(=S)n2N)cc1 |  | 15.8 µM (active)
2 | CCOC(=O)COc1cc(O)c2c(=O)cc(-c3ccccc3)oc2c1 | -17.6% (inactive) | 
3 | O=C(COC(=O)c1ccc[nH]c1=O)Nc1ccc2c(c1)OC(F)(F)O2 | -31.1% (inactive) | 
4 | c1ccc(CSc2nnc(-c3ccco3)c(-c3ccco3)n2)cc1 |  | 7.94 µM (active)
5 | Cc1ccc(N2C(=O)CC(Sc3ncn[nH]3)C2=O)cc1 (configuration not stated) |  | 2.51 µM (active)
6 | COc1ccc(CCC(=O)c2c(O)cc(OC3OC(CO)C(O)C(O)C3O[C@@H]3OC(C)C(O)C(O)C3O)cc2O)cc1O (some centres not stated) | -3.34% (inactive) | 
7 | CCOc1ccc(-c2nc(N)ncc2-c2ccccc2OC)c(O)c1 | 0.955% (inactive) | 
8 | C/C(=C\c1ccco1)CN1CCC(N2CCC(C(=O)N3CCOCC3)CC2)CC1 | 0.474% (inactive) | 
9 | O=C(/C=C/c1ccc(Cl)c([N+](=O)[O-])c1)c1cccnc1 | 4.53% (inactive) | 
10 | NC(=O)c1ccc(N2CCOCC2)nc1 | 1.96% (inactive) | 
11 | CN(CC(O)COc1ccc(S(=O)(=O)N2CCOCC2)cc1Cl)C1CCCCC1 (configuration not stated) | 12.2% (inactive) | 
12 | Cc1nnc(N/N=C/c2ccccn2)[nH]c1=O |  | 7.94 µM (active)
13 | CCC(C)c1ccc(O)c(/C=N/O)c1 (configuration not stated) | -5.09% (inactive) | 
14 | COc1ccc(-c2csc(Nc3ccccn3)n2)cc1 | 1.24% (inactive) | 
15 | Cc1ccc(C(=O)NC(=S)Nc2ccccc2C)cc1 | -6.18% (inactive) | 
16 | COc1ccccc1NC(=S)N1CCN(C(c2ccccc2)c2ccccc2)CC1 | 12.1% (inactive) | 
17 | CSc1nnnn1-c1c(C)cc(C)cc1C | -5.36% (inactive) | 
18 | CCN1/C(=C\c2ccc3ccccc3[n+]2CC)Sc2cc(C)ccc21 |  | 1.41 µM (active)
19 | O/N=C1\CC2(Cc3nonc31)OCCO2 | 0.0097% (inactive) | 
20 | CN1CCN(c2ncc3c(n2)CC(c2ccccc2F)CC3=O)CC1 (configuration not stated) | 8.1% (inactive) | 
21 | COc1ccc(C2CC(=O)c3c(O)cc(OC4OC(COC5OC(C)C(O)C(O)C5O)C(O)C(O)C4O)cc3O2)cc1O (configuration not stated) | 2.92% (inactive) | 
22 | Oc1cc2c(cc1O)CN(C(=S)NCCc1ccc(Cl)cc1)CCC2 |  | 28.2 µM (active)
23 | CC1(C)CC(=O)C(N=Nc2c(F)cccc2F)=C(O)C1 |  | inactive

Row | SMILES | activity change, negative = inhibition | Potency
24 | CCNC(=O)CC1C(=O)N(c2ccc(OC)cc2)C(=S)N1CCc1ccncc1 (configuration not stated) | -7.56% (inactive) | 
25 | CCN(CC)CCCN=C(N)N | 6.35% (inactive) | 
26 | COc1ccc(Cc2nnc(SC)[nH]c2=O)cc1 | 8.09% (inactive) | 
27 | Cc1[nH]n(C)c(=O)c1N=Nc1ccc(S(C)(=O)=O)cc1 | -23.4% (inactive) | 
28 | Cn1c(CSCC(=O)Nc2ccccc2)nnc1SCc1ccccc1 | -1.73% (inactive) | 
29 | O=C(NNS(=O)(=O)c1ccccc1)c1cnn(-c2ccc(Cl)cc2)c1C(F)(F)F | 8.91% (inactive) | 
30 | O=C(CNc1ccc(F)cc1F)NC(=O)NCc1ccco1 | -10.3% (inactive) | 
31 | O=C1CCC(=O)N(O)CCCCCNC(=O)CCC(=O)N(O)CCCCCNC(=O)CCC(=O)N(O)CCCCCN1 |  | 7.94 µM (active)
32 | Oc1cc(O)c2c(c1)OC(c1ccc(O)c(O)c1)C(O)C2 (configuration not stated) |  | 11.2 µM (active)
33 | O=c1c(-c2ccccc2)cnc2n1CCS2 | -0.466% (inactive) | 
34 | CN(C(=O)CCn1c(=S)oc2ccccc21)C1CCCCC1 | 2.53% (inactive) | 
35 | Cc1ccc(C)c(SCc2nc3sc(C(=O)O)c(C)c3c(=O)[nH]2)c1 | -5.22% (inactive) | 
36 | COc1ccc(-c2csc(Nc3ccc(O)cc3)n2)cc1 | -1.49% (inactive) | 
37 | O=C(CSc1nc(O)c(Cc2ccccc2)c(=O)[nH]1)Nc1nc2c(s1)CCCC2 | 8.09% (inactive) | 
38 | COCCNc1nc(-c2ccccc2)nc2c1oc1ccccc12 | -8.99% (inactive) | 
39 | Cc1cc(=O)[nH]c(SCC(N)=O)c1C#N | 0.748% (inactive) | 
40 | Cc1noc(COc2ccccc2OCC(O)CNC(C)(C)C)n1 (configuration not stated) | -6.31% (inactive) | 
41 | N/C(=N\OC(=O)Nc1ccccc1)c1ccno1 | -3.04% (inactive) | 
42 | COC(=O)C1=C(C)OC(N)=C(C#N)C1c1cc(OC)ccc1OC (configuration not stated) | 2.33% (inactive) | 
43 | O=C(CCCl)Nc1ccc(S(=O)(=O)NCc2ccco2)cc1 | -9.18% (inactive) | 
44 | COc1ccc2c(=O)cc(-c3ccccc3)oc2c1O | -1.03% (inactive) | 
45 | COc1ccc(CNC(=O)CCC(=O)Nc2nnc(C(C)C)s2)cc1 | -15.9% (inactive) | 
46 | Nc1nonc1-n1nnc(C(=O)N/N=C/c2cc(Br)ccc2O)c1CSC1=NCCS1 |  | 20 µM (active)

Row | SMILES | activity change, negative = inhibition | Potency
47 | CCOC(=O)c1ccc(N2C(=O)CC(Sc3nc(O)c(CC)c(=O)[nH]3)C2=O)cc1 (configuration not stated) | 8.88% (inactive) | 
48 | O=c1nc2s/c(=C\c3ccco3)c(=O)n2nc1Cc1ccccc1 |  | 15.8 µM (active)
49 | Cc1c(CCOC(=O)c2cc([N+](=O)[O-])ccc2Cl)sc[n+]1CCCCS(=O)(=O)[O-] | 9.22% (inactive) | 
50 | Cc1cc(C)c(NC(=O)CS(=O)CC(=O)Nc2cccnc2)c(C)c1 (configuration not stated) | -1.38% (inactive) | 
51 | CCn1cc(CN2CCCC(CNS(=O)(=O)Cc3ccccc3)C2)cn1 (configuration not stated) | -1.97% (inactive) | 
52 | Oc1ccc(-c2nnc(Nc3ccccc3)c3ccccc23)cc1 | 6.49% (inactive) | 
53 | COc1ccc(OC)c(-n2c(-c3ccn[nH]3)n[nH]c2=S)c1 | 3.77% (inactive) | 
54 | O=[N+]([O-])c1cc(Cl)cc(/C=N/NC(=S)Nc2cc(S(=O)(=O)N3CCOCC3)ccc2Cl)c1O |  | 8.91 µM (active)
55 | NC(=O)COc1ccc2c3c(c(=O)oc2c1)CCCCC3 | 3.79% (inactive) | 
56 | Oc1c(C(c2ccccn2)N2CCOCC2)ccc2cccnc12 (configuration not stated) | -10.2% (inactive) | 
57 | COc1ccc(OC)c(NC(=O)CN(Cc2ccc(Cl)cc2)S(C)(=O)=O)c1 | 1.48% (inactive) | 
58 | CCOc1ccc(NC(=O)CCC(=O)N/N=C/c2ccc([N+](=O)[O-])s2)cc1 | -2.83% (inactive) | 
59 | Cc1cc(N2CCN(c3ccc(F)cc3)CC2)n2ncnc2n1 | 4.37% (inactive) | 
60 | COC(=O)c1c(C)oc(C)c1S(=O)(=O)NCc1ccc(Cl)cc1 | 1.03% (inactive) | 
61 | COc1ccc(Cc2nnc(N/N=C/c3ccccc3O)[nH]c2=O)cc1OC |  | 6.31 µM (active)
62 | CCN1/C(=C/c2ccc3ccc(C)cc3[n+]2CC)Sc2ccccc21 | -7.04% (inactive) | 
63 | CC(C)OCCCNC(=O)c1ccc(C2SCC(=O)N2Cc2ccco2)cc1 (configuration not stated) | -12.8% (inactive) | 
64 | O=C(N/N=C\c1cc(Br)c(Br)o1)C1COc2ccccc2O1 (configuration not stated) | -26.6% (inactive) | 
65 | COCCN1C=C2C(=O)C(C)(OC(=O)C3CCCC3)C(=O)C=C2C=C1c1ccsc1 (configuration not stated) |  | 3.55 µM (active)
66 | Oc1ccc(N=Nc2nccs2)c(O)c1 |  | 8.91 µM (active)
67 | CC1(OC(=O)CCc2ccccc2)C(=O)C=C2C=C(c3ccc(C#N)cc3)N(CCc3ccccn3)C=C2C1=O (configuration not stated) | -1.14% [at 11.4 µM] (inactive) | 

Source: PubChem BioAssay AID2147 (National Center for Advancing Translational Sciences (NCATS), 2009)
